# Hits are enriched below; roughly 2.7% of the tested compounds scored in any of these assays.
# F508del corr: CFTR F508del correction in bronchial cells | CFBE cells, YFP halide quenching; stimulated with forskolin plus potentiator P3; % fluorescence drop versus neutral controls | activity (quench increase), % at 7.58 µM | 350,000 compounds, 0.36% hits;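 active means mean added fluorescence quench of at least 8% versus neutral control, with both replicates also reaching 8%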;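 further: cells transiently co-express mutant CFTR-F508del with the halide-sensitive YFP; corrector assay measuring rescue of mutant channel to the surface after 24 h compound exposure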
# INS-1E GSIS act: primary screen for activators of insulin secretion dependent on glucose, INS-1E cells, GLuc reporter luminescence. INS-1E GLuc reporter insulin secretion, 2-3 h. activation, % at 16.6 µM. AID 743287. 370,000 compounds, 0.61% hits;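 active means lowest replicate activation of at least 40%, so every replicate reaches that level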;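 further: 0% = median of neutral control wells and 100% = median of IBMX positive control wells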
# Wnt act: activates Wnt/beta-catenin signaling in a reporter cell assay; activator, plate reader; activation, % at 9.35 µM; 300,000 compounds, 1.2% hits; AID 743398; in the data active means activation above about 30%, passing the limit was not always enough;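 further: 0% = neutral control wells and 100% = positive control wells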
# MITF TRPM1 HTS: MITF TRPM1 promoter activation in melanoma cells; SK-MEL-5 TRPM1-promoter luciferase, 24 h; % of positive control, neutral wells = 0; activation, % at 12.5 µM; 300,000 compounds, 0.75% hits; AID 588334;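 active means mean activation of at least 80% with every replicate also reaching 80%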;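 further: 0% = neutral control wells and 100% = parthenolide positive control wells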
# Env fusion inh: blocks HIV Env-driven cell-cell fusion | HeLa-JRFL Env/CEM21 cell fusion, luciferase | inhibition, % at 12.3 µM | 360,000 compounds, 1.1% hits | AID 651610;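 active means mean replicate inhibition score of at least 50 and every replicate individually at or above 50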;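 further: 0% = plate neutral controls and 100% = maraviroc near 300 nM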
# Numbers without * were called inactive; . = no result shown; [ ] = dose if it differs, or a comment.
SMILES,F508del corr,INS-1E GSIS act,Wnt act,MITF TRPM1 HTS,Env fusion inh
CCOc1ccc(CCN2C(=S)N([C@@H](Cc3ccccc3)CN3CCC[C@@H]3CN3C(=S)NC[C@@H]3Cc3ccc(O)cc3)C[C@@H]2CC(C)C)cc1,-4.3,0.3,-10.5,.,63.9*
Cc1ccccc1OCc1nc2ccccc2c(=O)n1N,.,.,-3.5,.,.
O=C(NCC[C@H]1CC[C@H](NS(=O)(=O)Cc2ccccc2)[C@@H](CO)O1)C1CCCC1,0.1,7.7,.,.,3.7[16.7 µM]
O=C(COc1ccccc1F)Nc1ccc2c(c1)CCC2,2.8,-20.0,43.2*,.,-58.3
Cc1cc(OCC(=O)Nc2ccncc2)cc(C)c1Br,.,.,-7.7,-0.3,46.1*
CNC[C@H]1OCCCC[C@H](C)Oc2ccc(NS(C)(=O)=O)cc2C(=O)N([C@@H](C)CO)C[C@@H]1C,0.9,17.4,.,.,5.9[16.7 µM]
Cc1cccc(COCC(Cc2ccccc2)N2CCN(C(=O)c3ccc(Cl)c(Cl)c3)CCC2=O)c1 (stereo unspecified),1.7,.,-0.9,-3.0,95.4*
Cc1c(OCC(=O)NCCCN2CCOCC2)ccc2c3c(c(=O)oc12)CCCC3,2.3,18.0,0.1,9.9,-6.7
C/C(Cl)=C/CSc1nc2c(c(=O)[nH]c(=O)n2C)n1C(C)C,.,74.4*,-0.6,.,.
CCCCN(C(=O)c1cc(S(=O)(=O)N2CCCCC2)ccc1Cl)c1c(N)n(CC(C)C)c(=O)[nH]c1=O,10.0*,1.7,-0.2,.,-35.7
COc1ccc(N(C(=O)CCl)C(C(=O)NC2CCCCC2)c2cccnc2)cc1 (stereo unspecified),.,26.1,-10.1,-86.8,51.4*
CNC[C@@H]1OCCCC[C@H](C)Oc2ccc(NC(=O)Nc3c(C)noc3C)cc2C(=O)N([C@H](C)CO)C[C@H]1C,1.0,-0.6,.,.,9.7[16.7 µM]
Cc1[nH]c2ccc(C(=O)NC3CCC(C)CC3)cc2c1C (stereo unspecified),-2.3,9.8,28.0,84.6*,-32.4
O=[N+]([O-])c1cccc(C=NN2CCCCCC2)c1,-0.7,.,-2.0,52.5,-58.4
Cc1nnc(Sc2cc(NCCCO)c([N+](=O)[O-])c3nonc23)s1,-9.0,74.6*,-6.3,-73.0,-4.6
CCCCC[n+]1cccc2c3ccccc3ccc21,2.9,-70.5,-2.9,-10.6,97.3*
O=[N+]([O-])c1c(NCCCO)cc(Sc2nc3ccccc3s2)c2nonc12,.,133.8*,.,-67.1,.
C[C@H](CO)N1C[C@H](C)[C@@H](CN(C)C(=O)N[C@H](C)c2ccccc2)OCc2ccccc2-c2ccccc2C1=O,.,13.2,.,.,.
C[C@H](CO)N1C[C@H](C)[C@H](CN(C)C(=O)Cc2ccccc2)OCc2ccccc2-c2c(n(C)c3ccccc23)C1=O,-3.8,-9.6,.,.,58.3*[16.7 µM]
Cc1ccc(-c2noc(CCCC(=O)Nc3cccnc3)n2)cc1,.,.,0.7,.,63.5*
O=C(CCNC(=O)c1ccc(Cl)cc1)NC1CCCCCC1,0.1,1.5,37.8*,9.8,.
CCCCCc1ccc(OCCCC[n+]2cccc(C)c2)c(CCCCC)c1,7.7,174.1*,-1.7,-77.5,56.3*
C[C@@H]1CN([C@H](C)CO)C(=O)c2cc(NS(=O)(=O)c3cn(C)cn3)ccc2O[C@H]1CN(C)Cc1ccc(Cl)c(Cl)c1,2.1,-6.1,.,.,.
CCn1c(SCC(=O)NCc2ccc3c(c2)OCO3)nc2c(c1=O)SCC2,-3.0,22.7,30.7*,-12.8,-6.8
COc1ccc(-c2cc3nc4n(c(=O)c3s2)CCCCC4)cc1,-0.7,-12.6,36.9*,.,-224.5
Cc1cc2c(s1)Nc1ccccc1N=C2N1CCN(C)CC1,9.4*,.,3.1,-11.5,-314.3
C[C@H]1CN([C@@H](C)CO)C(=O)c2cc(C3=CCCCC3)cnc2O[C@@H]1CN(C)C(=O)C1CCOCC1,-1.6,2.2,.,.,6.3[16.7 µM]
Cc1cc(C)cc(NC(=O)CCn2cnc3cc(C)c(C)cc32)c1,-0.2,-16.5,38.5*,10.3,9.3
CN(C)CCCNC(=O)C[C@H]1CC[C@H](NS(=O)(=O)c2ccc(F)cc2)[C@@H](CO)O1,-1.2,-4.0,.,.,-14.4[16.7 µM]
